High-throughput results: PubChem, National Center for Advancing Translational Sciences (NCATS)
Rows were chosen to be rich in hits. Some 17% of all compounds tested hit in one or more screens of this group.
DT40 TDP1 CPT: growth inhibition of DT40 Tdp1-/-;hTDP1 cells with camptothecin (screen for TDP1 inhibitors); Potency, µM (titrated, usually from 46.2 µM), inactives show top-dose activity change, negative = growth inhibition, usual class: inhibitors; actives 12% (n = 420,000); chicken DT40 Tdp1-/-;hTDP1 cells + 20 nM CPT, ATP luminescence, 48 h; further: on the % scale 0 is the no-effect control and ±100 the full control effect; nearly all actives have a fitted effect of over 55% in size
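Cell growth measured by CellTiter-Glo luminescence after a minimum 48 h, 37 C compound exposure with 20 nM CPT in Tdp1-knockout DT40 cells stably expressing hTDP1, seeded 400/well; qHTS titration format.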
ATXN viability: reduces viability in counter-screen for ATXN expression inhibitors; S2 cells (HEK-293 line with an ATXN2-luciferase reporter) viability, CellTiter-Fluor protease fluorescence, 24 h; actives 0.49% (n = 400,000); Potency, µM (top dose mostly 56.7 µM), actives largely listed as cytotoxic; further: nearly all actives have a fitted effect of over 40% in size
DT40 TDP1 no CPT: qHTS for Inhibitors of human tyrosyl-DNA phosphodiesterase 1 (TDP1): qHTS in cells in absence of CPT; DT40 Tdp1-/- hTDP1 cells, no CPT, ATP luminescence, 48 h; Potency, µM (highest dose often 46.2 µM), for inactives: at the top dose activity change, negative = growth inhibition, most hits filed as inhibitors; actives 15% (n = 420,000); AID 686978, 2013; further: on the % scale 0 is the no-effect control and ±100 the full control effect; nearly all actives have a fitted effect of over 55% in size
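Cells were dispensed at 400 per well, compounds added by pin tool, plates incubated ≥48 hr at 37 °C, then CellTiter-Glo added for 30 min at room temperature before luminescence reading. Line: DT40 Tdp1-/- complemented with hTDP1; camptothecin omitted.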
TGFb SMAD3 inh: inhibitors of TGF-b signaling | HepG2 CAGA-GFP TGF-b/SMAD3 reporter, GFP fluorescence, 18 h; TGF-beta stimulated, 500 pg/mL final | Potency, µM (series often up to 46.1 µM), for inactives: top-dose activity, negative = inhibition, usual class: inhibitors | actives 1.2% (n = 410,000) | AID 588855; further: on the % scale 0 is the no-effect control and ±100 the full control effect; nearly all actives have a fitted effect of over 65% in size
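GFP signal (ex488/em500-530) from TGF-beta-stimulated HEPG2 CAGA-GFP cells, 500 pg/mL final, 18 h at 37 degrees C in DMEM plus 1% FBS, normalized to unstimulated and DMSO-stimulated controls.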
ATXN2 expr inh: ATXN2 expression inhibition; Potency, µM (series often up to 57 µM), without a hit: at the top dose activity change, negative = inhibition, most hits filed as inhibitors; HEK-293 ATXN2-luciferase reporter, luminescence, 24 h; AID 1745845; actives 0.72% (n = 360,000); further: on the % scale 0 is the no-effect control and ±100 the full control effect; nearly all actives have a fitted effect of over 55% in size
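ATXN2-luciferase reporter cells (luciferase flanked by upstream and downstream ATXN2 gene portions) were treated 24 h at 37 °C with compounds at up to 57 uM. SteadyGlo luminescence gave expression; GF-AFC fluorescence gave viability.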
HepG2 viability: counter-screen for TGF-b inhibitors: cytotoxicity in HepG2 cells; HepG2 CAGA-GFP viability, ATP luminescence, 18 h; Potency, µM (top dose mostly 46.1 µM), without a hit: at the top dose activity change, negative = cytotoxicity, usual class: cytotoxic; actives 0.76% (n = 410,000)
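CellTiter-Glo luminescence gave cytotoxicity after 18 hours at 37 degrees C. The cells were HepG2 CAGA-GFP in 1% FBS DMEM, stimulated with 500 pg/mL TGF-beta after compound addition. %Activity was normalised to no-cell wells (complete cell-killing) and DMSO (no toxicity), and curves were fitted and classified.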
Starred values were filed as active, the others as inactive; i = inactive; ? = inconclusive; . = not tested or not shown; ! = a repeat was not active; [ ] = remark or other dose. The call rests on the fitted dose curve; in most records, active means well fitted curve in the direction sought with a large enough effect; inconclusive means small, poorly fitted or top-dose-only effect, or another doubt; inactive means no such curve, though single readings can be large; an effect the other way counts as inactive or inconclusive. Potency means the concentration at half of the fitted maximal effect.

SMILES	DT40 TDP1 CPT	ATXN viability	DT40 TDP1 no CPT	TGFb SMAD3 inh	ATXN2 expr inh	HepG2 viability
Cn1c(OCC2CCCO2)nc2cc(-c3ccccc3)sc2c1=O (stereo not given)	23.1µM*	i	?	6.9%	?	-12.3%
CCCC(C(=O)Nc1ccc2c(C)cc(=O)oc2c1)c1ccccc1 (stereo not given)	25.9µM*	i	?	-0.8%	-10.7%	13.9%
C[C@H](NC(=O)c1ccc(C(C)(C)C)cc1)C(=O)N1CCC2(CC1)NCCc1[nH]cnc12	?	i	0.2%	17.4%	-3.3%	-22.8%
O=C(c1[nH]c(C(F)(F)F)nc1-c1ccccc1)N1CCOCC1	0.5%	i	-14.1%	8.6%	3.4%	13.7%
O=C(c1ccc(C23CC4CC(CC(C4)C2)C3)o1)N1CCOCC1	?	i	23.1µM*	?	15.5%	-31.8%
CCN(CC)S(=O)(=O)c1ccc(N2CCOCC2)c(NC(=O)Cc2ccccc2)c1	2.8%	i	4.4%	-3.7%	-12.6%	5.1%
Cc1c(-c2nsc(NC(=O)c3cccs3)n2)nnn1-c1ccc(Br)cc1	?	31.6µM*	?	-25.8%	?	-37.1%
O=C(NC1CCCCC1)C(c1ccc(F)cc1)N(Cc1ccccc1)C(=O)CN1C(=O)c2ccccc2S1(=O)=O (stereo not given)	20.6µM*	i	20.6µM*	2.3%	-4.3%	6.4%
Cc1ccc(CN2C(=O)SC(Nc3ccc(Cl)cc3)C2=O)cc1 (stereo not given)	?	?	?	-8.8%	?	-32.4%
COc1ccc(OC)c(-c2noc(N3CCN(c4ccc(C(C)=O)cc4)CC3)n2)c1	?	i	?	?	-33.4%	-2.9%
COc1cccc(SCc2noc(C(=O)NCCN(C)C)c2C(=O)NCCN(C)C)c1	-16.3%	i	-18.1%	-1.0%	2.1%	-21.8%
O=C(OCC(=O)N(CCc1ccccc1)Cc1ccccc1)c1cccc(S(=O)(=O)N2CCOCC2)c1	?	i	7.31µM*	1.6%	9.6%	-0.6%
C/C=N/NC(=O)CCNC(=O)c1ccccc1	8.5%	i	-8.7%	-1.0%	1.2%	-6.2%
COc1ccc(C(=O)C2CCCN(C(=O)C3=CCCC3)C2)c(C)c1 (stereo not given)	?	i	23.1µM*	?	.	-12.0%
CCCCNC(=O)c1ccc2nc(-c3ccco3)c(-c3ccco3)nc2c1	?	i	?	?	-6.4%	-39.0%
C[C@H](CO)N1C[C@H](C)[C@@H](CN(C)Cc2ccc3c(c2)OCO3)Oc2ccc(NC(=O)Cn3cnnn3)cc2C1=O	9.8%	i	-1.7%	4.3%	2.8%	7.3%
CCn1c(C(=O)OC)cc2c1ccn2-c1ccc(F)cc1	18.4µM*	i	13µM*	11.1%	61.0%	12.6µM*
Cc1sc2c(c1C)c(=O)n(-c1ccccc1)c(=O)n2CC(=O)c1ccc(Cl)cc1	?	i	16.4µM*	12.1%	-16.1%	7.1%
CCc1nc2cc(C(=O)N(C)C3CCOC3)cc(NC(=O)c3ccccc3OC)c2n1C (stereo not given)	-2.8%[9.04 µM]	i	-19.5%	.	.	.
N#Cc1cccc(NC(=O)Nc2cccs2)c1	?	i	16.4µM*	-3.6%	6.8%	-59.9%
O=C(O)c1ccc(-c2ccc(/C=c3/sc4nc5ccccc5n4c3=O)o2)cc1Cl	-1.2%	i	?	8.2%	7.2%	-52.2%
CCCC(C(=O)Nc1cccc(S(=O)(=O)N2CCCC2)c1)c1ccccc1 (stereo not given)	23.1µM*	i	20.6µM*	?	?	-3.3%
Cn1c(=O)c2cc(S(=O)(=O)Nc3ccc4c(c3)OCO4)ccc2n(C)c1=O	2.06µM*	i	7.08µM*	0.7%	-21.7%	-41.0%
COc1ccc(NC(=S)N2CCC(NC(=O)c3ccco3)CC2)cc1	3.8%	i	-7.4%	14.7%	35.4%	-24.1%
Cc1ccc(NC(=O)CN(C)S(=O)(=O)c2ccc3c(c2)CCC(=O)N3)c(C)c1	-21.2%	i	-30.0%	-6.5%	0.7%	-21.1%
SMILES	DT40 TDP1 CPT	ATXN viability	DT40 TDP1 no CPT	TGFb SMAD3 inh	ATXN2 expr inh	HepG2 viability
O=C(C1CCCN(S(=O)(=O)c2cccc3nonc23)C1)N1CCN(c2ccccc2Cl)CC1 (stereo not given)	23.1µM*	i	16.4µM*	-17.0%	-33.4%	7.2%
C/C(=N\Nc1ccc(S(N)(=O)=O)cc1[N+](=O)[O-])c1ccc2c(c1)OCO2	-28.4%	i	14.6µM*	-22.9%	-5.9%	-19.2%
Cc1sc(NC(=O)CN(C(=O)c2ccccc2F)C2CCCC2)c(C(N)=O)c1C	?	i	16.4µM*	-3.9%	-9.7%	-0.4%
O=C(c1ccc(Cl)cc1)N1CCN(S(=O)(=O)/C=C/c2ccccc2)CC1	?	i	20.6µM*	?	-21.5%	-2.3%
Cc1ccc(-c2cn3cccc(C)c3n2)cc1NS(=O)(=O)c1ccccc1	25.9µM*	?	16.4µM*	-3.0%	0.0%	-17.3%
COc1cc(OC)cc(C(=O)NNS(=O)(=O)c2ccc(F)cc2)c1	4.8%	i	10.4%	-19.0%	4.4%	-21.3%
COc1ccc(-n2c(=O)c3ccc(C(=O)NCc4ccc(C)cc4)cc3n(CC(=O)Nc3cccc(F)c3)c2=O)cc1	13µM*	i	?	9.0%	10.6%	11.5%
CCOC(=O)N1CCC(N2CCN(c3cc(C)ccc3C)CC2)CC1	29.1µM*	i	?	-22.1%	-26.7%	-8.9%
O=C1c2cccnc2C(=O)N1c1nc(-c2ccccc2)cs1	-20.8%	.	-29.3%	1.6%	.	-3.7%
COc1ccc2sc(NC(=O)CC(C)C)nc2c1	?	i	-25.2%	-0.5%	67.1%	-19.7%
CCOC(=O)Cc1csc(NS(=O)(=O)c2ccc(Cl)cc2)n1	-7.9%	?	0.5%	-3.9%	-18.2%	-0.2%
O=[N+]([O-])c1ccccc1CN1CCN(Cc2ccccn2)CC1	25.9µM*	i	?	0.0%	-3.4%	-38.3%
CC(C)Cn1c(=O)c2sccc2n2c(CCCC(=O)NCCc3ccc(Cl)cc3)nnc12	?	.	?	?	.	-46.6%
N#Cc1nc(-c2ccc(Cl)cc2)oc1NCC1CCCO1 (stereo not given)	-2.8%	i	-1.3%	-3.2%	19.4%	-2.9%
COc1ccc(NC(=O)C2CC3C=CC2C3)c([N+](=O)[O-])c1 (stereo not given)	-8.2%	i	-7.3%	-25.9%	27.7%	20.7%
CCOc1ccc(CCNC(=O)NCc2noc3ccc(C)cc23)cc1	-24.1%	i	?	-17.4%	-2.0%	-21.9%
O=C(Nc1cc(S(=O)(=O)N2CCOCC2)ccc1N1CCCCC1)c1ccc(Cl)cc1	18.4µM*	?	13µM*	-21.2%	-8.3%	-4.3%
